In PubChem BioAssay AID1619 (SRMLSC, 2009):
Hit rate of the full screen: of about 220,000 compounds, about 830 (0.38%) were called active.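 How the source made its calls: active means compound inhibiting the enzyme by more than half at any dose during confirmatory dose-response retesting; inconclusive means strong single-dose inhibitors picked by rank but not retested; inactive means the rest.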 The list is a sample of the results. Entries with a potency or affinity are not part of this list.

molecular target: Leucine aminopeptidase (Plasmodium falciparum (isolate 3D7)) (UniProt Q8IL11); experiment: P. falciparum M17LAP inhibitors, primary screen, biochemical, fluorogenic H-Leu-NHMec substrate, 1536-well (AID 1619); conditions: recombinant M17LAP, H-Leu-NHMec fluorogenic kinetic assay; at 30 µM; stronger effect = higher value;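 further: plate controls were full reaction with DMSO carrier for no effect and no enzyme background for full effect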
Sequence (Q8IL11 whole entry, looked up): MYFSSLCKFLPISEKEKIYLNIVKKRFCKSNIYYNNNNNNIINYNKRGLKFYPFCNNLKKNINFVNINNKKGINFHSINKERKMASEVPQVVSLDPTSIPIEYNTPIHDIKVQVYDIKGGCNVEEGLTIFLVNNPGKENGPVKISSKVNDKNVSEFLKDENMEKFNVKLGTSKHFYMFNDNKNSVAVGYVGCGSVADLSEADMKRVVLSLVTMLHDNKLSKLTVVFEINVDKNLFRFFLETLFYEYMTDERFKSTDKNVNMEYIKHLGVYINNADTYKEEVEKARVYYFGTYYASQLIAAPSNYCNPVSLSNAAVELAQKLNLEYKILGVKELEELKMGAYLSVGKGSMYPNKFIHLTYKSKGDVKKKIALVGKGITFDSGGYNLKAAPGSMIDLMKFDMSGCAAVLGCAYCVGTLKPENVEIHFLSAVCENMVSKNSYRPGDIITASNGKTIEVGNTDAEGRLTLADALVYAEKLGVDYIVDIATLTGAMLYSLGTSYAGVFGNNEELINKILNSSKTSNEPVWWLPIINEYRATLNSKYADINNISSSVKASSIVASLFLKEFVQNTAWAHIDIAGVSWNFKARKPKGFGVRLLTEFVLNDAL

inhibition, inactive:
O=C(CCc1nnc(CCCCc2ccccc2)o1)NCc1cccc(F)c1 -1.09%
CCC(C)Oc1cc(-c2ccnc(Nc3cccc(Cl)c3)n2)ccn1 (stereo unspecified) 0.9%
CC(=O)Nc1ccc(S(=O)(=O)NCc2csc(-c3cccnc3)n2)cc1 5.75%
Cc1ccc(-c2cc(C(=O)Nc3ccc(S(=O)(=O)Nc4ncccn4)cc3)c3ccccc3n2)cc1 39.1%
Cc1ccc(-c2cc(C(=O)Nc3ccc(S(=O)(=O)Nc4nc(C)cc(C)n4)cc3)c3ccccc3n2)cc1 -0.85%
CC(=O)NS(=O)(=O)c1ccc(NC(=O)c2cc(-c3cccs3)nc3ccccc23)cc1 16.1%
CC(=O)NS(=O)(=O)c1ccc(NC(=O)c2cc(-c3ccc(C)c(C)c3)nc3ccccc23)cc1 -0.01%
COc1ccc2c(c1)nc(SCC(=O)c1ccc(Br)s1)n2C 43.5%
COc1ccc(C(O)P(=O)(O)CCc2ccccc2)cc1 (stereo unspecified) 21.7%
CCOC(=O)CCP(=O)(O)C(O)c1ccccc1 (stereo unspecified) 11.7%
O=C1OC(c2ccccc2)=C/C1=C\N1CCOCC1 8.13%
CC(C)[C@H](NC(=O)c1ccccc1)C(=O)OCC(=O)N1CCc2ccccc2C1 10.5%
COc1ccc(NC(=O)c2ccc(-n3cccn3)c([N+](=O)[O-])c2)cc1 1.4%
O=C(CCCOc1ccc(Cl)cc1Cl)n1nnc2ccccc21 69.2%
O=C(CCCOc1ccccc1)n1nnc2ccccc21 -0.57%
CN1CCN(C(=O)/C=C/c2ccc3c(c2)OCO3)CC1 6.85%
COc1ccc(-n2c(=O)c3c4c(sc3n(CC(=O)NC3CCCC3)c2=O)CCCC4)c(OC)c1 0%
COc1cc(NC(=O)Cc2cccs2)c(C(=O)O)cc1OC 4.5%
O=C(CC(Nc1ccccc1Cl)C(=O)O)c1ccccc1 (stereo unspecified) 19.8%
Cc1c(Cl)cccc1NC(CC(=O)c1ccccc1)C(=O)O (stereo unspecified) 49.4%
O=C(CCCN1C(=O)c2ccccc2C1=O)Nc1nncs1 0.65%
COc1cc(-c2csc(C)n2)ccc1O -9.57%
Oc1ccc(-c2nc(-c3ccc(O)c(O)c3)cs2)cc1 25.6%
Cc1cc(Cl)cc(Cl)c1OCCCCN(C)C 1.1%
Cn1c(NC(=O)/C=C/c2ccccc2)cc(=O)n(C)c1=O 9.82%
COc1ccc(/C=C/C(=O)Nc2cc(=O)n(C)c(=O)n2C)cc1 50.5%
